CBFb-RUNX1 inh = blocks binding between human CBF-beta and RUNX1 | Q01196+Q13951 | AlphaScreen CBFb-His/RUNX1-biotin binding, biochemical | Potency, µM (doses to about 59.8 µM), most hits filed as inhibitors | 230,000 tested, under 10 active | AID 1477
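His-tagged CBF-beta and biotinylated RUNX1 (30 nM each) were premixed 20 min at room temperature, exposed to compound for 15 min, then given nickel-chelate and streptavidin AlphaScreen beads (50 ng each). After 90 min, AlphaScreen signal was read.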
RORg inh = ROR gamma (mouse) transcription inhibition | P51450 | Drosophila S2 Gal4-RORgamma UAS-luciferase reporter, 20 h | Potency, µM (doses to about 53.6 µM), usual class: inhibitors | actives 5.4% (n = 310,000); further: nearly all actives have a fitted effect of over 60% in size
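Stably transfected Drosophila Schneider cells are the test system, with ROR gamma fused to Gal4 and luciferase under UAS control; luminescence is read after 20 hr of 700 uM copper sulfate induction at ambient temperature.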
MBNL1-CUG inh = blocks human MBNL1 binding to CUG repeat RNA | actives 0.036% (n = 280,000) | AID 2675 | Potency, µM (titrated, usually from 57.5 µM), usual class: inhibitors | TR-FRET MBNL1-His/biotin-(CUG)12 binding, 665/545 ratio | Q9NR56; active means well fitted inhibition curve with a large enough effect in the signal ratio, with a control signal flat, not every such curve was filed as active; inconclusive means small, poorly fitted or top-dose-only effect, or effect the other way, or a change in a side signal; inactive means no such curve, though single readings can be large or run the other way; the % refers to the signal ratio
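His-tagged MBNL1 binding to biotinylated (CUG)12 RNA was measured by TR-FRET using terbium anti-His antibody (0.055 ng/ul final) and streptavidin-XL665 (5 nM final). Compounds were titrated 92 nM to 58 uM; 60 min at room temperature.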
Six1-Eya2 inh = inhibitors of human Six1/Eya2 interaction; Q15475+O00167; AlphaScreen GST-Six1/His-Eya2 binding, biochemical; stronger effect = lower value; actives 0.56% (n = 360,000); AID 651725; activity change, % (no concentration beside the values); in the data active means activity change below about -65%; inconclusive means mostly about -30% to -63%
Target sequence (O00167 whole entry, looked up): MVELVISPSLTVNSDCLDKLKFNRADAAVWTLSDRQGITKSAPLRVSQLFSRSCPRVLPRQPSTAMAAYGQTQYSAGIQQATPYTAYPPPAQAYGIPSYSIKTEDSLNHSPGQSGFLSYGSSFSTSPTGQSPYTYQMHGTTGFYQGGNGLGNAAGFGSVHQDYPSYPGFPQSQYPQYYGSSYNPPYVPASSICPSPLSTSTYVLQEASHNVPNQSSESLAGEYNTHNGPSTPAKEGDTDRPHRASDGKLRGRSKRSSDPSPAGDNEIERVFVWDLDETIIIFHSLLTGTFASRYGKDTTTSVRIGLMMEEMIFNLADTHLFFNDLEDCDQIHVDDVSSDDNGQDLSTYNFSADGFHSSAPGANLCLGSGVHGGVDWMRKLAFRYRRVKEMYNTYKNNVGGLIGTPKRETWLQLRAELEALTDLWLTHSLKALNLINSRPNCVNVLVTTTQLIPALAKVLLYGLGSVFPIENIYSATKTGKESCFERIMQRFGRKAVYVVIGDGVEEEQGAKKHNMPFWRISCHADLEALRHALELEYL
Target sequence (Q15475 whole entry, looked up): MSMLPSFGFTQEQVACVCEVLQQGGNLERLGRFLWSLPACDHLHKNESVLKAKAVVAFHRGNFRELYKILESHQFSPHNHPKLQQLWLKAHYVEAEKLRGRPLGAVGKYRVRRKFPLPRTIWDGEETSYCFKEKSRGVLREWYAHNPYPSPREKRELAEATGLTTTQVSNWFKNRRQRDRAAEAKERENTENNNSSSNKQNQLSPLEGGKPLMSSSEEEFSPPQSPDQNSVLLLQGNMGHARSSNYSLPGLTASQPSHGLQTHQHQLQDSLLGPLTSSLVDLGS
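Homogeneous AlphaScreen proximity assay pairing GST-Six1 with His-tagged Eya2 (added as 5X mix: 250 nM and 500 nM) in 50 mM Tris pH 8.0, 300 mM NaCl, 1 mM TCEP. Glutathione donor and nickel acceptor beads; 1 h, 37 °C, dark.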
CtBP-E1A inh = inhibitors of CtBP/E1A interaction; actives 0.49% (n = 340,000); activity change, % (no concentration beside the values); AlphaScreen GST-E1A/His-CtBP binding, 1536-well; stronger effect = lower value; AID 651724; in the data active means activity change below about -65%; inconclusive means mostly about -30% to -63%
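Protein mix (5X: 125 nM each GST-E1A, His-CtBP) was incubated with pinned compound 2 h at 37 deg C in dark, in 50 mM Tris pH 8.0 buffer with 300 mM NaCl. Glutathione donor and nickel acceptor beads followed; AlphaScreen signal read after 1 h.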
VP16 counter = inhibits Gal4-VP16 luciferase reporter, ROR gamma counter-screen; Drosophila S2 Gal4-VP16 UAS-luciferase, luminescence, 20 h; Potency, µM (doses to about 53.6 µM), usual class: inhibitors; actives 3.5% (n = 310,000);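 further: Gal4-VP16 expression switched on by copper sulfate through the metallothionein promoter; nearly all actives have a fitted effect of over 50% in size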
MBNL1 TRFRET = MBNL1-poly(CUG) RNA binding inhibition confirmed; shares compounds with MBNL1-CUG inh; TR-FRET MBNL1-His / biotin-(CUG)12 binding, 60 min; Potency, µM (series often up to 57.6 µM), most hits filed as inhibitors; actives 50% (n = 140); AID 493199
MBNL1 AlphaScrn = blocks MBNL1 binding to (CUG)12 RNA in AlphaScreen; shares compounds with MBNL1-CUG inh; AlphaScreen MBNL1-His / biotin-(CUG)12 binding; Potency, µM (top dose mostly 57.7 µM), usual class: inhibitors; actives 30% (n = 140); AID 493205
MBNL1 HTRF CS = counter-screen for MBNL1-poly(CUG) RNA binding inhibitors. AID 651843. His-Menin/biotin-MLL peptide TR-FRET counterscreen. shares compounds with MBNL1-CUG inh. Potency, µM (top dose mostly 57.6 µM), most hits filed as inhibitors. actives 20% (n = 120)
Large screens that a line does not name were inactive (follow-up assays come after a bar, where shown). Hits are enriched below; roughly 5.5% of the tested compounds scored in any of these assays. Unless noted, the call rests on the fitted dose curve; in most records, active means well fitted curve in the direction sought with a large enough effect; inconclusive means small, poorly fitted or top-dose-only effect, or another doubt; inactive means no such curve, though single readings can be large; an effect the other way counts as inactive or inconclusive.

O=Cc1cn(-c2ccccc2)nc1-c1ccc(F)cc1	none (no result: CBFb-RUNX1 inh, CtBP-E1A inh)
O=C(NC(=S)NCC1CCCO1)c1ccco1 (configuration not stated)	none
COc1ccccc1NC(=O)CN1C(=O)COc2ccc(S(=O)(=O)N3CCOCC3)cc21	none (no result: CBFb-RUNX1 inh)
O=C1Cc2ccccc2C(=O)N1Cc1ccccc1	MBNL1-CUG inh 25.1µM | MBNL1 TRFRET inactive | MBNL1 AlphaScrn inconclusive | MBNL1 HTRF CS inactive
Cn1nccc1NC(=O)Nc1ccc(Cl)cc1	MBNL1-CUG inh 39.8µM (no result: CtBP-E1A inh) | MBNL1 TRFRET 10.3µM | MBNL1 AlphaScrn inactive | MBNL1 HTRF CS inconclusive
COC(=O)CCCNC(=O)c1ccc(S(=O)(=O)NCc2ccco2)cc1	none (no result: CBFb-RUNX1 inh, RORg inh, MBNL1-CUG inh, VP16 counter)
Cn1nccc1NC(=O)Nc1cccc(Br)c1	MBNL1-CUG inh 10µM (no result: CBFb-RUNX1 inh) | MBNL1 TRFRET 8.19µM | MBNL1 AlphaScrn inactive | MBNL1 HTRF CS 25.9µM
CCOc1ccc2[nH]c(=O)c(C(c3nnnn3Cc3ccco3)N3CCN(C)CC3)cc2c1 (configuration not stated)	RORg inh 3.55µM, MBNL1-CUG inh inconclusive, VP16 counter 3.55µM (no result: CBFb-RUNX1 inh) | MBNL1 TRFRET inactive | MBNL1 AlphaScrn inactive | MBNL1 HTRF CS inactive
N#Cc1cccc(-c2csc(C(O)(c3ccccc3)C(F)(F)F)n2)c1 (configuration not stated)	none (no result: CBFb-RUNX1 inh, RORg inh, MBNL1-CUG inh, VP16 counter)
O=C1C(SCCO)=C(SCCO)C(=O)c2ccccc21	RORg inh 0.631µM, MBNL1-CUG inh inconclusive, CtBP-E1A inh inconclusive, VP16 counter 0.794µM | MBNL1 TRFRET 5.01µM | MBNL1 AlphaScrn 10µM
CN1CCN(C(=O)CSc2nnc(COc3ccc(Cl)cc3)o2)CC1	none (no result: CBFb-RUNX1 inh)
Cc1oc2nc(SCCCC(=O)NCCO)nc(N)c2c1C	MBNL1-CUG inh 20µM | MBNL1 TRFRET inconclusive | MBNL1 AlphaScrn inconclusive | MBNL1 HTRF CS inactive
COc1ccccc1N1CCN(/N=C/c2cc(Br)ccc2F)CC1	RORg inh inconclusive, Six1-Eya2 inh inconclusive (no result: CBFb-RUNX1 inh)
COc1cc(CCC(=O)OCC(=O)N(CCC#N)c2ccccc2)cc(OC)c1OC	none (no result: CBFb-RUNX1 inh)
CN(CCO)C(=O)c1nc[nH]c1C(=O)N1CCN(C(=O)OC(C)(C)C)CC1	none (no result: CBFb-RUNX1 inh, RORg inh, MBNL1-CUG inh, VP16 counter)
CC(C)OC(=O)CSc1nnc(-c2cnccn2)n1C	RORg inh inconclusive, MBNL1-CUG inh 39.8µM | MBNL1 TRFRET inconclusive | MBNL1 AlphaScrn inactive | MBNL1 HTRF CS inactive
O=C1NC(=O)C(c2ccccc2[N+](=O)[O-])=C1Nc1ccc(O)c(Cl)c1	CBFb-RUNX1 inh inconclusive, RORg inh inconclusive, MBNL1-CUG inh inconclusive
Cc1ccc(C(C(=O)NCc2ccco2)N(C(=O)CNC(=O)c2cccs2)c2c(C)cc(C)cc2C)cc1 (configuration not stated)	RORg inh inconclusive
NC(=NCc1ccc2c(c1)OCO2)NC(=O)c1ccccc1	none (no result: MBNL1-CUG inh) | MBNL1 TRFRET 13µM | MBNL1 AlphaScrn 13µM | MBNL1 HTRF CS inactive
Cn1c(=O)c2ccccc2n2c(=S)[nH]nc12	RORg inh inconclusive (no result: CBFb-RUNX1 inh)
COc1ccc(Cc2n[nH]c(=S)n2NC(=O)Nc2ccc(Cl)c(Cl)c2)cc1	MBNL1-CUG inh 14.1µM (no result: CtBP-E1A inh) | MBNL1 TRFRET 10.3µM | MBNL1 AlphaScrn inactive | MBNL1 HTRF CS 41.1µM
COc1cc(C(=O)N/N=C/c2ccc(OC)c(CN3CCN(c4ccc(F)cc4)CC3)c2)ccc1O	MBNL1-CUG inh 31.6µM, Six1-Eya2 inh inconclusive (no result: CtBP-E1A inh) | MBNL1 TRFRET inconclusive | MBNL1 AlphaScrn inactive | MBNL1 HTRF CS inactive
CCN(c1ccccc1)S(=O)(=O)c1cccc(C(=O)NCC(c2ccc(F)cc2)N2CCOCC2)c1 (configuration not stated)	none (no result: CBFb-RUNX1 inh, RORg inh, MBNL1-CUG inh, VP16 counter)

Screening results: PubChem, National Center for Advancing Translational Sciences (NCATS)
